Rows were chosen to be rich in hits. Some 19% of all compounds tested hit in one or more screens of this group.
IL1B secr inh: inhibitors of inflammasome signaling (IL-1 beta secretion); THP-1 LPS/ATP IL-1B secretion, AlphaLISA, 16 h; hits give low values; hit rate 4.7% among 360,000; activity change, % at 57.5 µM; in the data active means activity change below about -50%; inconclusive means mostly about -30% to -49%
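Secreted IL-1B measured by AlphaLISA bead assay after 16 h compound exposure of THP-1 cells; compounds (final up to 57.5 uM) added 1 h before LPS (250 ng/mL) and ATP (1.25 mM) stimulation; lower signal means less secretion.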
Chronic BCR inh: inhibitors of chronic active B-cell receptor signaling; AID 493014; Potency, µM (series often up to 46.1 µM), usual class: inhibitors; ABC-DLBCL IkBa-CBG/CBR reporter, luminescence ratio, 4 h; hit rate 0.05% among 340,000; active means well fitted inhibition curve with a large enough effect in the signal ratio, with a control signal flat, not every such curve was filed as active; inconclusive means small, poorly fitted or top-dose-only effect, or effect the other way, or a change in a side signal; the % refers to the signal ratio
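TMD8 human ABC-DLBCL cells with doxycycline-inducible IκBα–green luciferase fusion and unfused red luciferase, in 0.5% FBS medium; compounds up to 46 uM, 4 h at 37C. Green/red luminescence ratio, filter-overlap corrected, fitted to concentration-response curves.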
DT40 TDP1 no CPT: qHTS for Inhibitors of human tyrosyl-DNA phosphodiesterase 1 (TDP1): qHTS in cells in absence of CPT; DT40 Tdp1-/- hTDP1 cells, no CPT, ATP luminescence, 48 h; Potency, µM (titrated, usually from 46.2 µM), usual class: inhibitors; hit rate 15% among 420,000; further: nearly all actives have a fitted effect of over 55% in size
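A cellular qHTS used chicken DT40 cells lacking endogenous Tdp1 but carrying stably transfected human TDP1. Compounds were applied without camptothecin, and cell growth kinetics were judged by ATP-dependent luminescence after ≥48 hr.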
SW480 rerep: induces DNA re-replication in SW480 colon adenocarcinoma cells; SW480 DNA re-replication, Hoechst DNA content imaging, 48 h; Potency, µM (doses to about 46.1 µM), actives largely listed as activators; hit rate 1.8% among 340,000; further: nearly all actives have a fitted effect of over 55% in size
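250 cells/well; 23 nL cpd via pin tool; 48 hr, 37 C, 5% CO2; Hoechst 40 min; imager read of total nuclear intensity, ex 405/em 500-530 nm.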
MCF10A rereplic: inducers of DNA re-replication in MCF 10A breast cells. MCF 10A DNA re-replication, Hoechst nuclear intensity, 48 h. Potency, µM (series often up to 46.1 µM), actives largely listed as activators. hit rate 2.9% among 350,000. AID 624296; further: nearly all actives have a fitted effect of over 50% in size
TDP1 cell CPT: DT40-hTDP1 cell growth loss with CPT | hit rate 12% among 420,000 | Potency, µM (doses to about 46.2 µM), hits mostly inhibitors | chicken DT40 Tdp1-/-;hTDP1 cells + 20 nM CPT, ATP luminescence, 48 h | AID 686979; further: nearly all actives have a fitted effect of over 55% in size
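Chicken DT40 Tdp1-/- cells complemented with human TDP1, 400 cells/well, exposed to compounds plus 20 nM camptothecin for at least 48 h at 37 C; viability read as ATP content by CellTiter-Glo luminescence.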
A number is an active result; – = inactive; ? = inconclusive; · = no result given; ! = not active in a repeat; [ ] = remark or other dose. Unless noted, the call rests on the fitted dose curve; in most records, active means well fitted curve in the direction sought with a large enough effect; inconclusive means small, poorly fitted or top-dose-only effect, or another doubt; inactive means no such curve, though single readings can be large; an effect the other way counts as inactive or inconclusive.

SMILES	IL1B secr inh	Chronic BCR inh	DT40 TDP1 no CPT	SW480 rerep	MCF10A rereplic	TDP1 cell CPT
CCc1ccccc1NC(=O)CN1CCN(C(=O)CCC(=O)N2CCC(c3ccccc3)=N2)CC1	–	?	25.9µM	–	–	14.6µM
C/C(=N/NC(=O)c1cccs1)c1c(C)[nH]n(-c2nc3ccccc3s2)c1=O	–	?	2.3µM	?	–	3.7µM
Cc1ccc2nc3c(cc(C#N)c(=O)n3-c3nnc(SCc4ccccc4)s3)c(=O)n2c1	·	·	–	·	·	–
COc1ccc(OC)c(-n2c(-c3ccc(S(C)(=O)=O)cc3)cc(C=O)c2C)c1	–	–	–	–	–	–
CCOC(=O)C1CCN(C(=O)c2ccc(Cl)c(S(=O)(=O)N3CCCC3)c2)CC1	–	–	–	–	–	–
Cc1cc(NC(=O)CSC2=NS(=O)(=O)c3cc(F)ccc3N2)no1	–	–	–	–	–	–
O=C(c1cc2cc(Cl)ccc2[nH]1)N1CCN(c2ccc(F)cc2)CC1	-85	?	–	–	–	–
O=C(Nc1nc(-c2ccccn2)cs1)c1ncc(Cl)c(Cl)c1Cl	–	?	3.26µM	–	?	–
COc1ccc(CCNC(=O)Cc2c(C)c3c(cc(C)c4c(C)coc43)oc2=O)cc1OC	·	·	21µM	·	·	18µM
O=C(Cc1ccccc1)Nc1cccc(C(=O)O)c1O	–	–	?	–	–	–
CCCCCC1CCC(C(=O)NCCN2CCOCC2)CC1 (centres undefined)	–	–	–	–	–	–
Cc1nn(C)c(C)c1S(=O)(=O)N1CCCC(C(=O)NC2CCCCCC2)C1 (centres undefined)	–	–	?	–	–	18.4µM
CC1CCc2c(sc(NC(=O)c3ccccc3C(=O)O)c2C#N)C1 (centres undefined)	–	?	–	?	–	–
Nc1c(C(=O)c2ccccc2)sc2nsc(SCCN3CCCC3)c12	-104.4	?	?	?	20.6µM	?
COCCn1c(C)cc(C2=NNC(=Nc3ccc(OC)cc3)SC2)c1C	–	–	11.6µM	–	?	23.1µM
CCOc1ccccc1N1CC(C(=O)Nc2cc(S(=O)(=O)N3CCOCC3)ccc2OC(C)C)CC1=O (centres undefined)	–	·	?	–	–	?
Cc1ccc2nc(SCC(=O)Nc3cc([N+](=O)[O-])ccc3F)[nH]c2c1	–	?	?	–	?	18µM
CCN(CC)S(=O)(=O)c1ccc(N/N=C(\C)c2ccc3c(c2)OCO3)c([N+](=O)[O-])c1	–	–	15µM	?	–	?
COc1ccc(C(=O)Nc2cc(-c3nn4c(C)nnc4s3)ccc2C)cc1	–	–	–	–	–	–
Cc1nc(C(=O)N(C)C)nn1-c1ccc(Cl)cc1Cl	–	–	–	–	–[0.0737 µM]	–
CCc1ccc(C2CC(=O)Oc3c2c(=O)n(C)c2ccccc32)cc1 (centres undefined)	·	·	–	·	·	–
COc1cccc(N2CCN(c3ncnc4c3[nH]c3ccc(F)cc34)CC2C)c1 (centres undefined)	-112	?	1.6µM	?	?	1.6µM
CC(C)N1CCc2c(sc(NC(=O)c3cc4cc([N+](=O)[O-])ccc4s3)c2C(N)=O)C1	–	?	4.6µM	–	?	4.6µM
Cc1noc(C)c1S(=O)(=O)N1CCCC1C(=O)O (centres undefined)	–	–	–	–	–	–
Nc1ccc(C(=O)Nc2ccc(Nc3ccncc3)cc2)c([N+](=O)[O-])c1	–	·	–	·	·	–
SMILES	IL1B secr inh	Chronic BCR inh	DT40 TDP1 no CPT	SW480 rerep	MCF10A rereplic	TDP1 cell CPT
Cc1ncc2c(c1CNC(=O)c1ccccc1F)CCN(C(=O)c1ccccc1-n1cccn1)C2	·	·	–	·	·	–[9.04 µM]
CCOC(=O)c1c(C)[nH]c(C(=O)OCC(=O)NCCc2ccc(OCC)c(OCC)c2)c1C	–	–	5.2µM	–	?	6.5µM
CC(C)Cc1nc(SCC(=O)N2CCCC2)c2c(=O)n(C)c(=O)n(C)c2n1	–	–	–	?	–	–
COc1ccc(N(CC(=O)Nc2cccc(N(C)S(C)(=O)=O)c2)S(C)(=O)=O)cc1OC	–	–	–	–	?	–
COc1ccc(CCNC(=O)COC(=O)c2cc(S(=O)(=O)N3CCOCC3)ccc2C)cc1OC	–	?	?	–	–	18.4µM
CC[C@@H](C)CCCCC(=O)N[C@@H](CCNCS(=O)(=O)O)C(=O)N[C@H](C(=O)N[C@@H](CCNCS(=O)(=O)O)C(=O)N[C@H]1CCNC(=O)[C@H]([C@@H](C)O)NC(=O)[C@H](CCNCS(=O)(=O)O)NC(=O)[C@H](CCNCS(=O)(=O)O)NC(=O)[C@H](CC(C)C)NC(=O)[C@@H](CC(C)C)NC(=O)[C@H](CCNCS(=O)(=O)O)NC1=O)[C@@H](C)O	·	·	9.4µM	·	·	?
Cc1ccc(NC(=O)CN2C(=O)C(c3ccc(F)cc3)=NC2(C)C)c(C)c1	·	·	–	·	·	–
CC(O)/C=C/c1ccc2ccccc2n1 (centres undefined)	-96	?	?	?	18µM	13µM
CC1CCCCN1C(=O)C1COc2ccccc2O1 (centres undefined)	–	–	–	–	–	–
Cc1c(O)cccc1C(=O)N[C@@H](CSc1ccccc1)[C@H](O)CN1C[C@H]2CCCC[C@H]2C[C@H]1C(=O)NC(C)(C)C	?	?	23µM!	–	?	9.2µM!
O=C(NCCOc1ccccc1)C1Nc2ccc(C(F)(F)F)cc2C2c3ccccc3CC12 (centres undefined)	-74.0	·	?	–	?	?
CCC1CCc2c(sc(NC(=O)C3c4ccccc4Oc4ccccc43)c2C(=O)OC)C1 (centres undefined)	·	·	10µM	·	·	?
O=C(N/N=C/c1c[nH]c2ccccc12)c1cccc(Cl)c1	–	?	–	–	–	–
CN(C(=O)c1ccc(Oc2ccc([N+](=O)[O-])cc2)cc1)C1CCCCC1	–	–	23µM	–	?	?
CCc1ccc(NS(=O)(=O)c2ccc(-c3cc(C)no3)cc2)cc1	·	·	13µM	·	·	13µM
O=C(COC(=O)c1ccc2c(c1)C(=O)N(c1cccc3ncccc13)C2=O)c1ccc(Cl)cc1	–	–	?	?	6.5µM	?
Cc1nc2ccc(NC(=O)c3cc(S(=O)(=O)N4CCOCC4)ccc3C)cc2s1	–	–	23µM	–	–	?
CN(C)CCN(Cc1ccccc1)S(=O)(=O)c1ccc2[nH]c(=O)ccc2c1	·	·	–	·	·	–
O=C(COc1ccccc1[N+](=O)[O-])N(Cc1ccccc1)c1ccccn1	–	–	–	–	–	–
CCOC(=O)C1=C(C)N(C)C(=O)NC1c1ccccc1OC (centres undefined)	–	–	–	–	–	?
O=C(NNC1=C(C(=O)C(F)(F)F)CCC1)c1cccc(O)c1	–	?	?	?	?	?
Cc1cccc(CNc2ncncc2-c2ccccc2C(F)(F)F)c1	·	·	–	·	·	–
Cc1cc([N+](=O)[O-])ccc1NC(=O)c1cccc(NC(=O)C(C)C)c1	–	–	23µM	–	–	?
O=C(O)c1ccc(NS(=O)(=O)c2cccc(C(=O)Nc3cccc(C(=O)O)c3)c2)cc1	–	–	–	–	–	–
CCOC(=O)c1ccc2c(c1)N(Cc1cc(C)ccc1C)C(=O)c1ccccc1S2(=O)=O	·	·	16µM	·	·	?

Screens deposited in PubChem BioAssay by National Center for Advancing Translational Sciences (NCATS).
